Reference: PubChem BioAssay
Activity calls are given as the source filed them.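 The calls were made as follows, unless noted: active = visually confirmed hit in the image check and inhibition above 20%; inconclusive = visually confirmed hit but inhibition not above 20%; inactive = no visual hit in the image check.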

How the values were obtained:
[1] = inhibitors of TNFa-induced NFkB p65 translocation, primary screen, imaging, HUVEC, MLSMR starter and 10KST1 sets (AID 438;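 active = inhibition above 20% together with a positive visual image hit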;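 also: compound added about 3h40 before a 20 min TNFalpha stimulation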;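 as to inhibition: signal is the nuclear over cytoplasmic p65 intensity ratio per well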); conditions: HUVEC TNFa-induced p65 nuclear translocation; cell count: measured here: nuclei count (cytotoxicity indicator), at 2.08 µM; inhibition: at 2 µM, stronger effect = higher value, 0% TNFa-plus-vehicle, 100% no-TNFa wells
[2] = inhibitors of mutant huntingtin aggregation, primary screen, imaging, exon1htt(103Q)mCFP cells, high-content imaging (AID 483;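 active = visual image review flags a hit and inhibition of aggregation exceeds 20%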;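 also: compound exposure lasted 3 days before fixation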;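 as to nuclei count: percent of the per-plate median nuclei count of sample wells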); conditions: exon1htt(103Q)mCFP cell line, aggregate imaging, at 2 µM; inhibition of aggregation: stronger effect = higher value; nuclei count: measured here: cell count, toxicity
[3] = inhibitors of E-selectin induction by TNFa, primary screen, imaging, HUVEC, immunofluorescence, MLSMR starter and 10KST1 sets (AID 487); conditions: HUVEC TNFalpha-induced E-selectin immunofluorescence imaging, at 2 µM; inhibition: stronger effect = higher value; nuclei count: measured here: cell number, toxicity;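 as to inhibition: signal is fraction of cell area covered by stained E-selectin grains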;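 as to nuclei count: 100% = median nuclei count of all wells on the same plate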
[4] = target: Voltage-gated potassium channel subunit beta-2 (Rattus norvegicus) (UniProt P62483); experiment: KvBeta enzyme negative modulators, primary screen, biochemical, NADPH fluorescence (AID 622;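 active = fluorescence slope higher than the sample average by over 3 SD, cut at about -0.22 in these data, passing the limit was not always enough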;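 also: slope of raw intensity against log time taken from 70 to 1610 s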); conditions: recombinant KvBeta, 4-cyanobenzaldehyde reduction, at 10 µM, stronger effect = higher value
[5] = target: Voltage-gated potassium channel subunit beta-2 (Rattus norvegicus) (UniProt P62483); experiment: KvBeta positive modulators, primary screen, biochemical, NADPH fluorescence (AID 623;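 active = NADPH fluorescence slope more negative than the mean of all samples by about 3 SD, 99.7% confidence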;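 also: fluorescence intensity change per second fitted from 20 to 320 s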); conditions: Recombinant KvBeta, NADPH fluorescence decrease slope, 10 min; at 10 µM; stronger effect = lower value
[6] = target: Alpha-2C adrenergic receptor (Homo sapiens) (UniProt P18825); experiment: modulators of alpha2C/GIRK thallium flux, primary screen, cell-based, HEK293 alpha2C/GIRK1/2 (AID 624;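 active = fluorescence slope after compound addition differing from the mean of all screened samples at 99.7% confidence, in either direction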;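 also: slope of fluorescence ratio to pre-addition baseline per second over 15 to 24 s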); conditions: thallium flux BTC fluorescence, at 10 µM, actives lie on both sides
[7] = inhibitors of Sendai virus-induced IRF3 signaling, primary screen, TLR/RLR signaling modifier project, cell-based, Sendai virus stimulus, luciferase, 10K MLSCN set (AID 602276;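 active = inhibition at or above 50% at 10 µM; inactive = inhibition below 50%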;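 also: firefly luciferase from ISG56 promoter only with Renilla not read in this screen; 0% = Sendai virus plus DMSO and 100% = medium plus DMSO without virus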); conditions: HEK293 RL24 IRF3 luciferase reporter, at 10 µM, stronger effect = higher value
[8] = inhibitors of poly I:C-induced TLR3 signaling, primary screen, cell-based, poly I:C stimulus, luciferase, 10K MLSCN set (AID 602277;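 active = inhibition of the reporter signal at or above 50%; inactive = inhibition below 50%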); conditions: HEK293-TLR3 RL24 IRF3 luciferase reporter, at 10 µM, stronger effect = higher value

Sequence of Alpha-2C adrenergic receptor (Homo sapiens) (P18825 whole entry, looked up): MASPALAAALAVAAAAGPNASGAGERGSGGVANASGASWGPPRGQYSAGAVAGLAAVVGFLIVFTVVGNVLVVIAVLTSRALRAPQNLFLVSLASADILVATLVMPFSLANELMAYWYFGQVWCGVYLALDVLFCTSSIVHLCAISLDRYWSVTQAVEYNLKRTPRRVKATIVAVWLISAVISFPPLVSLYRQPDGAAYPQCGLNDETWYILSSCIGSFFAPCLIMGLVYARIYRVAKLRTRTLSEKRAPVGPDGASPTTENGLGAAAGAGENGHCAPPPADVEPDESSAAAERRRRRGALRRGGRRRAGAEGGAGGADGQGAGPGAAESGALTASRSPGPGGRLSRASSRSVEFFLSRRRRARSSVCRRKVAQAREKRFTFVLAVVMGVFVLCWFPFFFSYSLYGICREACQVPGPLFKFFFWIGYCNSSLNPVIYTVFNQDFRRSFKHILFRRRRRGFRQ
Sequence of Voltage-gated potassium channel subunit beta-2 (Rattus norvegicus) (P62483 whole entry, looked up): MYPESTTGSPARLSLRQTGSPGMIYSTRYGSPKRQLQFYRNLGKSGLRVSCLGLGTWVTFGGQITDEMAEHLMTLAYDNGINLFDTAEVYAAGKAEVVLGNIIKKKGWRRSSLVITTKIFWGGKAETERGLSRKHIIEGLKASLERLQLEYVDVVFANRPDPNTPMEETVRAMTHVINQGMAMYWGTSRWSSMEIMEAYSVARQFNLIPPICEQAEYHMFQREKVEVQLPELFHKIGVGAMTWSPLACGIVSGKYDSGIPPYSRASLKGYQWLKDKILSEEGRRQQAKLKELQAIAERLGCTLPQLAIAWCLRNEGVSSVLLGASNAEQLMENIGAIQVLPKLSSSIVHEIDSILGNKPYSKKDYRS

| SMILES | cell count [1] | inhibition [1] | inhibition of aggregation [2] | nuclei count [2] | inhibition [3] | nuclei count [3] | fluorescence slope [4] | NADPH fluorescence slope [5] | slope [6] | inhibition [7] | inhibition [8] |
| --- | --- | --- | --- | --- | --- | --- | --- | --- | --- | --- | --- |
| O=C(Nc1ccc(Br)cc1F)c1sccc1-n1cccc1 | 616 | -12.7% (inactive) | -18.9% (inactive) | 103% | -10.6% (inactive) | 110% | -0.397 (inactive) | -3.4e-05 (inactive) | 0.00385 (inactive) | -1.64% (inactive) | -17.5% (inactive) |
| CCc1nnc(NC(=O)C2CC(=O)N(Cc3ccco3)C2)s1 (centres undefined) | 428 | 7.3% (inactive) | -11.1% (inactive) | 104% | -0.2% (inactive) | 106% | -0.507 (inactive) | -6.1e-05 (inactive) | 0.00457 (inactive) | 13.8% (inactive) | 22.1% (inactive) |
| C=CCn1c(SCC(=O)c2cc(C)n(C(C)COC)c2C)nc2sc(C)c(C)c2c1=O (centres undefined) | 357 | 3% (inactive) | -8.9% (inactive) | 99.9% | -1.2% (inactive) | 100% | -0.459 (inactive) | 1e-05 (inactive) | 0.00515 (inactive) | 7.26% (inactive) | 22.9% (inactive) |
| O=C(CCCC(=O)OCC(=O)NC1CCCC1)Nc1ccccn1 | 463 | 2.6% (inactive) | 1.1% (inactive) | 113% | -130% (inactive) | 179% | -0.6 (inactive) | -4.5e-05 (inactive) | 0.00354 (inactive) | 14% (inactive) | 17.5% (inactive) |
| CCCCNC(=O)c1nc2ncc(Br)cn2n1 | 665 | 0% (inactive) | -12.4% (inactive) | 109% | 56.5% (inactive) | 81.1% | -0.442 (inactive) | -7.5e-05 (inactive) | 0.00578 (inactive) | 12.8% (inactive) | 22.4% (inactive) |
| CC(C)=CCCC(C)N(C=O)C(C)CCC=C(C)C (centres undefined) | 470 | 8.1% (inactive) | 4.3% (inactive) | 98.2% | -144% (inactive) | 126% | -0.598 (inactive) | -1.6e-06 (inactive) | 0.00568 (inactive) | 10.3% (inactive) | -8.14% (inactive) |
| COc1ccc(C2c3c(oc4ccccc4c3=O)C(=O)N2c2ccc(C)cn2)cc1OC (centres undefined) | 865 | 0% (inactive) | -13.4% (inactive) | 75% | -34.6% (inactive) | 103% | -0.605 (inactive) | 6.8e-06 (inactive) | 0.00601 (inactive) | -0.686% (inactive) | -4.49% (inactive) |
| COc1ccccc1N1CCN(C(=O)N2CCOCC2)CC1 | 683 | -8.1% (inactive) | -2.9% (inactive) | 100% | -80.8% (inactive) | 107% | -0.417 (inactive) | -6.2e-05 (inactive) | 0.00512 (inactive) | 19% (inactive) | 26.2% (inactive) |
| C=CCNC(=O)c1cccc(Br)c1 | 399 | 6.3% (inactive) | -3.3% (inactive) | 101% | -24.7% (inactive) | 115% | -0.448 (inactive) | 1.8e-05 (inactive) | 0.00497 (inactive) | -5.88% (inactive) | 7.57% (inactive) |
| Cc1c(C(=O)OC2CCC(C)CC2)[nH]c2c1C(=O)CCC2 (centres undefined) | 625 | -0.8% (inactive) | 23.7% (inactive) | 81.6% | -31.8% (inactive) | 118% | -0.56 (inactive) | 1.4e-05 (inactive) | 0.00619 (inactive) | -106% (inactive) | -256% (inactive) |
| O=C(Cc1ccccc1)N1CCCC(c2nc(-c3cccs3)no2)C1 (centres undefined) | 731 | -6.1% (inactive) | -15.1% (inactive) | 89.6% | -22.8% (inactive) | 121% | -0.475 (inactive) | 1.1e-05 (inactive) | 0.00636 (inactive) | -9.21% (inactive) | 2.57% (inactive) |
| COc1cc(C2N3CC4(C)CN2CC(C)(C3)C4)ccc1O (centres undefined) | 309 | -4.3% (inactive) | 15.8% (inactive) | 74.7% | -33.6% (inactive) | 100% | -0.345 (inactive) | -5.2e-07 (inactive) | 0.0063 (inactive) | 0.715% (inactive) | 25.8% (inactive) |
| Cc1ccc(-c2cc(C(F)F)nc(NCC3CCCO3)n2)cc1 (centres undefined) | 647 | 1.4% (inactive) | 15.9% (inactive) | 87.5% | -135% (inactive) | 128% | -0.524 (inactive) | 1.3e-05 (inactive) | 0.00547 (inactive) | -25.4% (inactive) | -60.9% (inactive) |
| c1ccc(OCc2nc(-c3ccccc3)no2)cc1 | 300 | 2.6% (inactive) | 12.9% (inactive) | 87.7% | -72.6% (inactive) | 91.1% | -0.539 (inactive) | 4.5e-05 (inactive) | 0.0046 (inactive) | -80.4% (inactive) | -193% (inactive) |
| CC1CC(C)CN(CCCNC(=O)c2ccc3c(c2)NC(=O)C(N2CCCCC2)S3)C1 (centres undefined) | 395 | -7.7% (inactive) | -6.5% (inactive) | 101% | -14.9% (inactive) | 113% | -0.317 (inactive) | 6.4e-06 (inactive) | 0.00531 (inactive) | -18.6% (inactive) | -14.5% (inactive) |
| CCCCN1C(=O)C2C(C(=O)Nc3cccc(OC)c3)C3C=CC2(O3)C1C(=O)NC1CCCCC1C (centres undefined) | 423 | 3.1% (inactive) | 1.7% (inactive) | 109% | -50% (inactive) | 112% | -0.503 (inactive) | -2.7e-05 (inactive) | 0.00569 (inactive) | 14.1% (inactive) | 24.4% (inactive) |
| COc1cc(C(=O)N2CCN(c3cc(Cl)ccc3Cl)CC2)cc(OC)c1OC | 630 | -6.1% (inactive) | 1% (inactive) | 34.1% | -62.3% (inactive) | 98.9% | -0.425 (inactive) | -7.3e-05 (inactive) | 0.00499 (inactive) | 12% (inactive) | 78.9% (active) |
| CCOC(=O)c1c(C)[nH]c(C)c1C(=O)COc1ccc(NC(=O)c2ccco2)cc1 | 426 | -10.7% (inactive) | 8.3% (inactive) | 102% | -423% (inactive) | 144% | -0.646 (inactive) | 1.7e-05 (inactive) | 0.00505 (inactive) | 14.6% (inactive) | 20.5% (inactive) |
| Cc1cc(C)cc(N(CC(=O)NC2CCC(C)CC2)S(=O)(=O)c2c(C)noc2C)c1 (centres undefined) | 753 | -6.3% (inactive) | 12.1% (inactive) | 114% | -27.2% (inactive) | 115% | -0.622 (inactive) | -3e-05 (inactive) | 0.00687 (inactive) | 7.51% (inactive) | 32.5% (inactive) |
